# ChEMBL document CHEMBL3988442, “University of Dundee, Small-Polar-MMV Screening Library” (2021)
# Target: AMP-activated protein kinase, AMPK (Homo sapiens) (UniProt P54646+O43741+P54619+Q9UGJ0+Q9Y478+Q13131+Q9UGI9)
# Assay: AMP-dependent Kinase enzyme assay. An in vitro enzyme assay that detects ADP turnover that is directly proportional to AMPK activity. This uses naive AMPK that is activated during the assay with MK-8722
# Assay type: functional
# Set-up: scale not given: direction of the effect not stated beside the values
# Conditions: 30 µM
row,Structure (SMILES),Percent Effect [%]
1,CC(CO)NS(=O)(=O)c1cccc(C(C)C)c1 (centres undefined),-0.593
2,Cc1ncsc1COC(=O)c1cccc2c1OCCO2,7.13
3,CCc1n[nH]c(C(=O)NCCn2ccnc2C)c1C,-2.67
4,O=C1[C@@H]2C[C@H](O)CCN2C(=O)CN1CCSc1ccccn1,-5.57
5,CN1C[C@@H]2CC[C@H](CC1=O)N2C(=O)c1ccc(-c2ccccc2)[nH]c1=O,12.5
6,CCc1cnc(N2CCCC(CCC(N)=O)C2)nc1 (centres undefined),-6.19
7,CCc1cnc(CNC(=O)NCCc2ccc(O)cc2)s1,47.9
8,CCC[C@H]1CN(Cc2cc(C#N)n(C)c2C)C[C@@H]1N(C)C,2.21
9,NC(=O)CN(Cc1ncc(-c2ccc(Cl)cc2)o1)C1CCCC1,-5.3
10,O=C(Nc1ccccc1OCCc1ccccn1)N1CCOCC(O)C1 (centres undefined),2.87
11,Cc1ccc(C(=O)NC2CCCN(S(C)(=O)=O)C2)c(=O)[nH]1 (centres undefined),-0.668
12,CC(C)c1noc(C(C)N2CCC(c3nc4ccccc4[nH]3)CC2)n1 (centres undefined),0.872
13,Cc1c(NC(=O)c2cnc[nH]2)cccc1C(=O)NC(C)(C)C,15
14,O=C(O)c1ccn(-c2ccc(NC(=O)c3ccccc3Cl)cc2)n1,5.04
15,CCn1c(C2CCCN2Cc2noc(C(C)(C)C)n2)nc2ccccc21 (centres undefined),13.4
16,CCc1ccc(C(=O)NC[C@H]2CCCN2C(=O)c2ccc(CC)o2)o1,-0.868
17,CCc1cc(CNC(=O)c2cc(NC(=O)C(C)C)ccc2Cl)[nH]n1,0.911
18,CN(C)C1CCN(c2cc(-c3ccccc3)nc3ccnn23)C1 (centres undefined),-0.347
19,Cc1ccc(OCc2occc2C(=O)N2CCCCC(N)C2)cc1 (centres undefined),5.88
20,CCc1nsc(N2CCCN(CC(=O)N(C)C3CC3)CC2)n1,7.28

row,Structure (SMILES),Percent Effect [%]
1,CN(CCc1ccncc1)c1cnn(C)c(=O)c1Br,-1.01
2,CS(=O)(=O)c1ccc(-c2cc(C3CC3)c(C#N)c(N)n2)cc1,12.5
3,CN(C)c1cc2c(nn1)CCN(C(=O)c1ccc(-n3cccn3)nc1)C2,2.65
4,C[C@H](O)c1cnn(-c2ccccc2)c1,3.7
5,Cc1[nH]nc(CCC(=O)N2C[C@H]3CC[C@@H]2CN(C(=O)N(C)C)C3)c1C,0.209
6,COC1CCN(c2ccc(F)cc2CN(C)C(=O)c2cc[nH]n2)CC1,12.3
7,C[C@@H]1CN(S(=O)(=O)N2CCCCCC2)C[C@@]1(O)C1CCC1,-7.79
8,CNS(=O)(=O)CC(=O)NCc1cc2c(s1)CCCCC2,-1.26
9,CC(C)c1cc(C2CCN(C(=O)Cn3cnnn3)CC2)[nH]n1,12.8
10,CC(C)(C)C(=O)N1CCCC1(C(=O)N1CCCC1)c1cnccn1 (centres undefined),-4.87
11,COc1ccc(OC2CCN(C(=O)c3cnc(C)s3)CC2)cc1,-2.19
12,Cc1nnc(N2CCc3cncnc3C2)c(C#N)c1C,-187
13,C[C@@H]1CN(c2ccc(Cl)cn2)C[C@@]1(O)C1CC1,5.94
14,Cc1ccc(N2CCCC(N(C)c3nn4cc(C)nc4s3)C2)nn1 (centres undefined),33
15,Cc1cc(=O)[nH]c(-n2nc(-c3cccs3)cc2N)n1,-13.8
16,Cc1cc(C)c2[nH]c(C(=O)NCCN3CCNC3=O)c(C)c2c1,11.1
17,CC(C)C(=O)NCCc1nc(-c2ccncc2)n[nH]1,10.7
18,COc1nc(C)ccc1CNC(=O)NC(c1ncc(C)s1)C1CC1 (centres undefined),-2.14
19,CCOC(=O)c1n[nH]cc1CN1CCOC(Cc2ccccc2)C1 (centres undefined),-0.201
